Measured values from PubChem BioAssay (EPA / NIEHS).
Calls of active or inactive are those of the source. Rule for the calls: active = hit-call score of the fitted dose curve at least 0.9, where 1 is the maximum; inactive = score below 0.9.

Test: ATG_TCF_b_cat_CIS: Attagene CIS-FACTORIAL HepG2 Assay for human T-Cell-Factor with beta-catenin (TCF/b-cat) (AID 2282965)
Details: HepG2 TCF/beta-catenin cis-reporter transcription, actives raise or lower the signal
Procedure: ATG_CIS is a cell-based, multiplexed-readout assay that uses HepG2, a human liver cell line, with measurements taken at 24 hours after chemical dosing in a 24-well plate.ATG_TCF_b_cat_CIS is one of 52 assay component(s) measured or calculated from the ATG_CIS assay. It is designed to make measurements of mRNA induction, a form of inducible reporter, as detected with fluorescence intensity signals by Reverse transcription polymerase chain reaction (RT-PCR) and Capillary electrophoresis technology.Data from the assay component ATG_TCF_b_cat_CIS was analyzed into 1 assay endpoint. This assay endpoint, ATG_TCF_b_cat_CIS, was analyzed with bidirectional fitting relative to DMSO as the negative control and baseline of activity. Using a type of inducible reporter, measures of mRNA for gain or loss-of-signal activity can be used to understand the reporter gene at the transcription factor-level as they relate to the gene TCF7 and TCF7L2 and LEF1 and TCF7L1. Furthermore, this assay endpoint can be referred to as a primary readout, because this assay has produced multiple assay endpoints where this one serves a reporter gene function. To generalize the intended target to other relatable targets, this assay endpoint is annotated to the dna binding intended target family, where the subfamily is HMG box protein.
Human liver HepG2 cells are transiently transfected with multiple reporter transcription units (MRTUs) in 6-well plates using FuGene 6 reagent (Roche; 3 ml FuGene/1 mg DNA). The MRTU constructs are regulated by a cis-regulating element (promoter). […] A major difference between the CIS and TRANS system is that in CIS activities of endogenous TFs are measured, whereas the TRANS assay evaluates changes in activities of exogenous, chimeric NR-Gal4 proteins. […] At the end of 24 hour incubation, total RNA was isolated using TriZol reagent (Invitrogen). The isolated RNA is then reverse-transcribed using oligo(dT) primer and Mo-MLV reverse transcriptase (Invitrogen) with DNAse I (Ambion) treatment for 30 min. The one-tenth of the produced cDNA was amplified by PCR using Taq DNA polymerase (Invitrogen) and two reporter sequence-specific primers. The PCR products were fluorescently labeled by primer extension with 6-arboxyfluorescein (6-FAM) 5'-labeled reporter sequence-specific primer (2 min at 95 C, 20 s at 68 C and 10 min at 72 C) and these products were digested with 5U of HpaI (New England Biolabs) for 2h at 37 C. The fragments were purified using Qiaquick PCR columns (Qiagen), analyzed on an ABI 3130xL genetic analyzer (Applied Biosystems) with peak positions identified by using a set of X-rhodamine (ROX)-labeled MapMarker1000 molecular weight standards (BioVentures). The raw capillary electrophoresis data was processed using Attagraph software (Attagene).

Question: For `CC=Cc1ccc2c(c1)OCO2`, which AC50 is on record?
Answer: Its AC50 is 80.8 µM (active).

Question: With `CC1(C)C(=O)NC(=O)NC1=O` as the compound, how does the outcome read?
Answer: Its outcome is “inactive”.

Question: With `CCC(C)c1cc(C(C)(C)C)cc(-n2nc3ccccc3n2)c1O` (stereo not given) as the compound, how does the outcome read?
Answer: Its outcome is “inactive”.

Question: For `O=S(=O)(O)O`, which outcome is on record?
Answer: The outcome was “inactive”.

Question: With `O=C(O)COc1ccccc1` as the compound, how does the outcome read?
Answer: Its outcome is “inactive”.

Question: With `S=c1[nH]c2ccccc2[nH]1` as the compound, how does the outcome read?
Answer: The outcome was “inactive”.

Question: For `O=C(NCNC(=O)NC1C(=O)NC(=O)N1CO)NC1C(=O)NC(=O)N1CO` (stereo not given), which outcome is on record?
Answer: The outcome was “inactive”.

Question: With `Cc1ncc(C[n+]2csc(CCO)c2C)c(N)n1` as the compound, how does the outcome read?
Answer: Its outcome is “inactive”.

Question: For `CN(N=O)c1ccccc1`, which outcome is on record?
Answer: Its outcome is “inactive”.

Question: For `C[N+](C)(C)CC(=O)O`, which outcome is on record?
Answer: Its outcome is “inactive”.

Question: With `O=P(O)(Oc1ccccc1)Oc1ccccc1` as the compound, how does the outcome read?
Answer: The outcome was “inactive”.

Question: For `O=C(O)C(Br)Br`, which outcome is on record?
Answer: The outcome was “inactive”.

Question: Which AC50 does the source give for `Nc1ccccc1C(=O)Oc1ccc2ccccc2c1` here?
Answer: Its AC50 is 164 µM (active).

Question: With `CCC1CCC(=O)O1` (stereo not given) as the compound, how does the outcome read?
Answer: Its outcome is “inactive”.

Question: Which outcome does the source give for `O=S(=O)(c1ccccc1)c1ccccc1` here?
Answer: Its outcome is “inactive”.

Question: Which outcome does the source give for `CCOC(=O)NC(=S)Nc1ccccc1NC(=S)NC(=O)OCC` here?
Answer: The outcome was “inactive”.

Question: Which outcome does the source give for `CN(C)C(=O)C(c1ccccc1)c1ccccc1` here?
Answer: The outcome was “inactive”.

Question: Which outcome does the source give for `SCc1ccco1` here?
Answer: Its outcome is “inactive”.

Question: Which outcome does the source give for `CCOC(=O)COc1ccc(Cl)cc1Cl` here?
Answer: Its outcome is “inactive”.

Question: For `CC(=O)c1cc2c(cc1C)C(C)(C)C(C)CC2(C)C` (stereo not given), which AC50 is on record?
Answer: Its AC50 is 168 µM (active).

Question: With `COC(C)(C)CCC[C@H](C)C/C=C/C(C)=C/C(=O)OC(C)C` as the compound, how does the outcome read?
Answer: Its outcome is “inactive”.

Question: For `O=C1Nc2ccc(Cl)cc2C(c2ccccc2)=NC1O` (stereo not given), which AC50 is on record?
Answer: The AC50 was 28.9 µM (active).

Question: Which outcome does the source give for `O=C(CCN1CC1)OCC(CO)(COC(=O)CCN1CC1)COC(=O)CCN1CC1` here?
Answer: Its outcome is “inactive”.

Question: With `Cc1ccccc1CCl` as the compound, how does the outcome read?
Answer: The outcome was “inactive”.

Question: For `CSc1nc(N=[N+]=[N-])nc(NC(C)C)n1`, which outcome is on record?
Answer: Its outcome is “inactive”.

Question: With `O=S(=O)(O)OOS(=O)(=O)O` as the compound, how does the outcome read?
Answer: Its outcome is “inactive”.

Question: With `C=CC(=O)OCCO` as the compound, how does the outcome read?
Answer: The outcome was “inactive”.

Question: Which outcome does the source give for `CCOP(=O)(OCC)Oc1ccc([N+](=O)[O-])cc1` here?
Answer: The outcome was “inactive”.

Question: With `CCc1cccc(C)c1N(C(=O)CCl)[C@@H](C)COC` as the compound, how does the outcome read?
Answer: The outcome was “inactive”.

Question: For `C[N+](C)(C)CC(=O)[O-]`, which outcome is on record?
Answer: Its outcome is “inactive”.

Question: Which outcome does the source give for `COc1ccc(CO)cc1` here?
Answer: Its outcome is “inactive”.

Question: Which AC50 does the source give for `CC(C)c1ccc(O)cc1` here?
Answer: The AC50 was 131 µM (active).

Question: For `CCCCCc1cc(O)cc(O)c1`, which outcome is on record?
Answer: Its outcome is “inactive”.

Question: For `N#Cc1cc(I)c(O)c(I)c1`, which outcome is on record?
Answer: The outcome was “inactive”.

Question: Which outcome does the source give for `C[N+](C)=CCl` here?
Answer: The outcome was “inactive”.

Question: Which outcome does the source give for `Nc1ccc(Cl)c(Cl)c1` here?
Answer: The outcome was “inactive”.

Question: With `C=CC(=O)OCC(CC)CCCC` (stereo not given) as the compound, how does the outcome read?
Answer: The outcome was “inactive”.

Question: Which outcome does the source give for `COc1cc(OC)nc(Oc2cccc(Oc3nc(OC)cc(OC)n3)c2C(=O)O)n1` here?
Answer: The outcome was “inactive”.

Question: With `CCC(C)(C)O` as the compound, how does the outcome read?
Answer: Its outcome is “inactive”.

Question: Which outcome does the source give for `c1ccc2c(c1)CCCC2` here?
Answer: The outcome was “inactive”.
